Assay outcomes from PubChem BioAssay.
697 NFkB inh: inhibitors of PMA/ionomycin-induced NF-kB reporter, 697 cells, primary screen, B-cell NF-kB inhibitor project, cell-based, luminescence, uHTS | inhibition, % at 4 µM | actives 0.33% (n = 330,000) | 697 B-cell NF-kB luciferase reporter, 16 h; in the data active = inhibition above about 35%
Gli-Sufu antag: Gli-Sufu pathway antagonists, primary screen, luciferase luminescence, Sufu-KO-LIGHT cells, uHTS | Sufu-KO-LIGHT fibroblasts, Gli luciferase reporter luminescence | inhibition, % at 5 µM | actives 0.74% (n = 340,000) | AID 588413, 2011;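 active = inhibition above about 55%, limit read from the data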
Shn3 inh set2: reduction of Shn3 3'UTR firefly luciferase signal, primary screen, Schnurri-3 inhibitor project, cell-based, Clone20 osteoblasts, set 2. Clone20 osteoblast Shn3 3'UTR firefly luciferase, 24 h. inhibition, % at 12.5 µM. actives 0.52% (n = 360,000);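 active = mean inhibition of at least 75% with every replicate also reaching 75%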
Mdm2-MdmX inh: inhibitors of human Mdm2-MdmX association, primary screen, cell-based, luminescence, split luciferase, SaOS-2, uHTS; Protein Mdm4 (Homo sapiens) + E3 ubiquitin-protein ligase Mdm2 (Homo sapiens), …; SaOS-2 split-luciferase Mdm2/MdmX complementation; inhibition, % at 8 µM; actives 3% (n = 330,000); AID 485346, 2010;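 active = inhibition of at least 50% at 8 µM in the primary screen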
Target sequence (O15151 whole entry, looked up): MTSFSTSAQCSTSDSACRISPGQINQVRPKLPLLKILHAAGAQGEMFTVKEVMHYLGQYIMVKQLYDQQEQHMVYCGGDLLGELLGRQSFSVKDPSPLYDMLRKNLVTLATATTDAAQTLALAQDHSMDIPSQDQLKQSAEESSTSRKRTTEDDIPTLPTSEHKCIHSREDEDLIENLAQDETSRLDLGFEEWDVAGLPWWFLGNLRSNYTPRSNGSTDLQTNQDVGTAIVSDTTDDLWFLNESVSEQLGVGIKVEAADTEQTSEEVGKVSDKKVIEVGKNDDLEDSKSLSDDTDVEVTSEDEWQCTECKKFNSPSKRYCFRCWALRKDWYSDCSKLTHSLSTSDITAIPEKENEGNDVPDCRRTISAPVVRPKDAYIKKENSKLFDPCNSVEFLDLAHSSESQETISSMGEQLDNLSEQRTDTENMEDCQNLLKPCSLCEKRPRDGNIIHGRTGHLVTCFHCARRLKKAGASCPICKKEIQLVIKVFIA
Target sequence (Q00987 whole entry, looked up): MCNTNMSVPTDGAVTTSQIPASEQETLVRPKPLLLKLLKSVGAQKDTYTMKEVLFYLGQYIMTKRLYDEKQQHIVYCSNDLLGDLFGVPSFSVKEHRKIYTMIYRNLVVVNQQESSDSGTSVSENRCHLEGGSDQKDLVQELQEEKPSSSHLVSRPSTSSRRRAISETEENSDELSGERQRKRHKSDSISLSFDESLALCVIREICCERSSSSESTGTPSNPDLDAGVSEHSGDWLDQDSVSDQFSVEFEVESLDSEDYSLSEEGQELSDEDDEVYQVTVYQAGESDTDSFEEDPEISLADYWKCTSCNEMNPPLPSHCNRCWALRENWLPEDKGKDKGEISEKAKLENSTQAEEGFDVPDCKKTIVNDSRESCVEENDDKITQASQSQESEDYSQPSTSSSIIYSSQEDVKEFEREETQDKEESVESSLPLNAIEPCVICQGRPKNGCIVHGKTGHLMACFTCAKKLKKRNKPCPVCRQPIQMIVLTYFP
Jurkat NFkB inh: inhibitors of induced NF-kB luciferase reporter, primary screen, TCR NF-kB activation inhibitor project, cell-based, luminescence, uHTS; Jurkat, PMA/ionomycin-induced NF-kB luciferase reporter; inhibition, % at 4 µM; actives 0.53% (n = 330,000); in the data active = inhibition above about 50%
Mdm2-MdmX conf: Mdm2-MdmX complex disruptors, retested hits, confirmation, luminescence, single concentration. Mdm2-MdmX binding, luminescent assay. inhibition, % at 8 µM. actives 55% (n = 10,000). shares compounds with Mdm2-MdmX inh; in the data active = inhibition above about 40%
FLuc counter: full-length luciferase signal inhibition, confirmation, counter-screen for Mdm2/MdmX interaction inhibitor project, cell-based, single concentration, SaOS-2 | AID 504607, 2011 | SaOS-2 full-length luciferase counterscreen, luminescence | inhibition, % at 8 µM | shares compounds with Mdm2-MdmX inh | actives 77% (n = 6,200);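 active = mean inhibition at 8 µM reaching about 37%, which flags the compound as non-specific, limit read from the data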;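 note: p53-null SaOS-2 cells with luciferase driven by a doxycycline-inducible promoter; compound on cells about two nights before reading with doxycycline added after day one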
Each line names hits and unclear results; the compound was inactive in the other large screens (follow-up assays come after a bar, where shown). Sampled rows, rich in hits. Any-hit rate of the full collection: about 3.8%.

Oc1c(CN2CCCCC2)cc(COCc2ccccc2)c2cccnc12	Gli-Sufu antag 92, Shn3 inh set2 92, Mdm2-MdmX inh 52 | Mdm2-MdmX conf 49 | FLuc counter 44
COc1ccccc1C(=O)N/N=C(\C)c1cccnc1	none
CCOC(=O)c1sc(NC(=O)CSc2nc(C)cc(C)n2)c(C#N)c1C	none
O=C(O)C[C@H]1c2ccc(C(F)(F)F)cc2S(=O)(=O)N1Cc1ccccc1	none
CN(C)S(=O)(=O)c1ccc(-c2csc(N/N=C/c3ccc(O)cc3)n2)cc1	Mdm2-MdmX inh 100 | Mdm2-MdmX conf 83 | FLuc counter 38
Cc1cc2[nH]c3c(c[n+](C)c4ccccc34)c2cc1C	Mdm2-MdmX inh 101 | Mdm2-MdmX conf 100 | FLuc counter 51
CC1(C)Cc2c(sc(NC(=O)c3ccc(C(=O)c4ccccc4)cc3)c2C#N)C(C)(C)N1	Mdm2-MdmX inh 51.6 | Mdm2-MdmX conf inactive | FLuc counter 95.2
CNc1ccc(/C=C\CCCO)cn1	none (no result: 697 NFkB inh, Gli-Sufu antag, Mdm2-MdmX inh, Jurkat NFkB inh)
COc1ccc(-n2c(C)cc(C(=O)CCl)c2C)cc1	Mdm2-MdmX inh 100 | Mdm2-MdmX conf 61 | FLuc counter 49
O=C(C[C@H]1C[C@H](C(=O)N2CCCCC2)[C@@]2(CCc3ccccc3)c3[nH]c4ccc(Cl)cc4c3CCN2C1=O)NCCN1CCOCC1	Mdm2-MdmX inh 83 (no result: Jurkat NFkB inh) | Mdm2-MdmX conf 42 | FLuc counter 42
N#C/C(=N\Nc1ccc(Cl)cc1)C(=O)c1ccsc1	Mdm2-MdmX inh 69 (no result: Shn3 inh set2) | Mdm2-MdmX conf inactive | FLuc counter 74
Cc1ccc2nsnc2c1NC(=O)c1ccc(-c2cc(Cl)ccc2Cl)o1	Mdm2-MdmX inh 60.4 | Mdm2-MdmX conf inactive
O=C(NCCN1CCOCC1)c1ccc(NS(=O)(=O)c2ccccc2)cc1	none
CCSC1=NCCN1C(=O)c1ccc(S(=O)(=O)N(C)C)cc1	none
NC(=O)C(C(=O)/C=C/c1ccc(Cl)cc1)=C1SCCS1	Mdm2-MdmX inh 92 (no result: Shn3 inh set2) | Mdm2-MdmX conf 82 | FLuc counter 49
COc1ccccc1CN(C)C(=O)c1cc(-c2cc(OC)c(OC)c(OC)c2)nc2ccccc12	Mdm2-MdmX inh 78 | Mdm2-MdmX conf 77 | FLuc counter 50
O=C(CC1CS(=O)(=O)CC1CC(=O)Nc1ccc2c(c1)OCCO2)Nc1ccc2c(c1)OCCO2 (centres undefined)	Mdm2-MdmX inh 63.2 | Mdm2-MdmX conf 76.6 | FLuc counter 90.0
O=C(Nc1cccc(C(=O)N2CCCCC2)c1)C1CCCCC1	none (no result: 697 NFkB inh, Mdm2-MdmX inh, Jurkat NFkB inh)
CCC1CSC(Nc2ccc(C(=O)/C=C/c3ccc(Oc4ccccc4)cc3)cc2)=N1 (centres undefined)	Mdm2-MdmX inh 55 | Mdm2-MdmX conf inactive
COc1ccc(-c2oc3ccccc3c2C#Cc2cncn2C)cc1	Mdm2-MdmX inh 72 | Mdm2-MdmX conf 61 | FLuc counter 44
O=C(NC1CC1)c1ccc2c(c1)S(=O)(=O)c1cc(Cl)ccc1C2=O	Mdm2-MdmX inh 95 (no result: Gli-Sufu antag, Shn3 inh set2) | Mdm2-MdmX conf 94 | FLuc counter 38
Cn1c(NN)nc2c1c(=O)n(Cc1ccccc1)c(=O)n2C	none
COc1ccc(N(C(=O)CCl)C(C(=O)NC2CCCCC2)c2cccnc2)cc1 (centres undefined)	Mdm2-MdmX inh 96 | Mdm2-MdmX conf 100 | FLuc counter 54
O=C(CCc1nc2ccccc2s1)Nc1cccnc1	none
O=[N+]([O-])c1ccc(F)cc1OCc1nc(-c2cccs2)no1	none (no result: 697 NFkB inh, Mdm2-MdmX inh, Jurkat NFkB inh)
Cc1ccc(S(=O)(=O)N2CCC(C(=O)NNC(=O)c3ccccc3O)CC2)cc1	none
O=C(CCc1nnc(CCCc2ccccc2)o1)NCC(F)(F)F	none
Cn1nc(C(C)(C)C)c([N+](=O)[O-])c1C(=O)NC1CCCCC1	none
CCOC(=O)c1c(-c2ccc(C)o2)csc1NC(=O)COC(=O)c1ccc(NC(N)=O)cc1	Mdm2-MdmX inh 69 | Mdm2-MdmX conf inactive
Cc1ncc(CO)c2c1Oc1nc(-c3ccccc3)nc(SCC(=O)Nc3cccc(O)c3)c1C2	Mdm2-MdmX inh 51 | Mdm2-MdmX conf inactive
COC(=O)c1ccc(C(=O)Nc2cc(Cl)ccc2Cl)cc1NC(=O)c1ccc(N(C)C)cc1	Mdm2-MdmX inh 70 | Mdm2-MdmX conf inactive
CCCCC1C(=O)N(c2ccccc2)N(c2ccc(O)cc2)C1=O (centres undefined)	Mdm2-MdmX inh 98 | Mdm2-MdmX conf inactive | FLuc counter inactive
CCc1ccc(Nc2n[n+](-c3ccccc3)c(/C=C/c3ccccc3)s2)cc1	Mdm2-MdmX inh 52 (no result: Gli-Sufu antag, Shn3 inh set2) | Mdm2-MdmX conf inactive
O=C(O)c1ccc(S(=O)(=O)NCC2CCCO2)cc1 (centres undefined)	none
CCNC(=O)C1(C)CCN(C(=O)c2c(F)cccc2F)C1 (centres undefined)	none (no result: 697 NFkB inh, Gli-Sufu antag, Mdm2-MdmX inh, Jurkat NFkB inh)
O=[N+]([O-])c1cc(Cl)cc(/C=N/Nc2nc3ccccc3s2)c1O	Mdm2-MdmX inh 80 | Mdm2-MdmX conf inactive
O=S(=O)(c1ccc(Cl)c(NC(=S)N/N=C/c2c(F)cccc2F)c1)N1CCOCC1	Mdm2-MdmX inh 50.4 | Mdm2-MdmX conf inactive
CC(C)(Oc1ccc(Cl)cc1)C(=O)NC1CC1	none
Cc1ccc(C(=O)c2sc(Nc3ccccc3)c(C#N)c2N)cc1	none
O=C1OC/C(=C(/O)c2ccc(Cl)cc2)C1=O	none
COc1ccc(-c2cc(C(=O)N(C)Cc3ccccc3F)c3ccccc3n2)cc1OC	Mdm2-MdmX inh 70 | Mdm2-MdmX conf inactive | FLuc counter 105
COc1ccc(Nc2nc(-c3ccccc3O)nc3ccccc23)cc1	none
Cc1cc(C)cc(NC(=O)Cn2nnc(C(=O)NCc3ccc4c(c3)OCO4)c2N)c1	Mdm2-MdmX inh 55 | Mdm2-MdmX conf inactive | FLuc counter 55
O=C(CCN1C(=O)/C(=C/c2ccccc2Cl)SC1=S)Nc1ccccn1	none
